# From PubChem BioAssay
# Active and inactive are the calls of the source.
# Legend:
# [1] = anti-His antibody binders, primary screen, artefact control for SMM control protein annotation, biochemical, small-molecule microarray, 635 nm fluorescence (AID 1128); conditions: anti-His Alexa647 antibody binding, higher = more signal;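 note: score merges feature fluorescence with signal-to-noise for each printed compound spot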
# [2] = system: Human papillomavirus type 1a E7 protein (residues 1-88); test: HPV1a E7 small-molecule binders, primary screen, biochemical, small-molecule microarray, residues 1-88, 635 nm (AID 1129); conditions: small-molecule microarray binding, fluorescence 635 nm; higher = more signal
# [3] = biological target: Focal adhesion kinase 1 (Homo sapiens) (UniProt Q05397); test: small-molecule microarray binders of FAK, primary screen, biochemical, 635/667 nm fluorescence, BSA, DTT (AID 1130); conditions: PTK2 binding, 635 nm fluorescence, higher = more signal;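 note: composite of spot emission at 667 nm and signal to noise over triplicate slides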
# Sequence of Focal adhesion kinase 1 (Homo sapiens) (Q05397 whole entry, looked up): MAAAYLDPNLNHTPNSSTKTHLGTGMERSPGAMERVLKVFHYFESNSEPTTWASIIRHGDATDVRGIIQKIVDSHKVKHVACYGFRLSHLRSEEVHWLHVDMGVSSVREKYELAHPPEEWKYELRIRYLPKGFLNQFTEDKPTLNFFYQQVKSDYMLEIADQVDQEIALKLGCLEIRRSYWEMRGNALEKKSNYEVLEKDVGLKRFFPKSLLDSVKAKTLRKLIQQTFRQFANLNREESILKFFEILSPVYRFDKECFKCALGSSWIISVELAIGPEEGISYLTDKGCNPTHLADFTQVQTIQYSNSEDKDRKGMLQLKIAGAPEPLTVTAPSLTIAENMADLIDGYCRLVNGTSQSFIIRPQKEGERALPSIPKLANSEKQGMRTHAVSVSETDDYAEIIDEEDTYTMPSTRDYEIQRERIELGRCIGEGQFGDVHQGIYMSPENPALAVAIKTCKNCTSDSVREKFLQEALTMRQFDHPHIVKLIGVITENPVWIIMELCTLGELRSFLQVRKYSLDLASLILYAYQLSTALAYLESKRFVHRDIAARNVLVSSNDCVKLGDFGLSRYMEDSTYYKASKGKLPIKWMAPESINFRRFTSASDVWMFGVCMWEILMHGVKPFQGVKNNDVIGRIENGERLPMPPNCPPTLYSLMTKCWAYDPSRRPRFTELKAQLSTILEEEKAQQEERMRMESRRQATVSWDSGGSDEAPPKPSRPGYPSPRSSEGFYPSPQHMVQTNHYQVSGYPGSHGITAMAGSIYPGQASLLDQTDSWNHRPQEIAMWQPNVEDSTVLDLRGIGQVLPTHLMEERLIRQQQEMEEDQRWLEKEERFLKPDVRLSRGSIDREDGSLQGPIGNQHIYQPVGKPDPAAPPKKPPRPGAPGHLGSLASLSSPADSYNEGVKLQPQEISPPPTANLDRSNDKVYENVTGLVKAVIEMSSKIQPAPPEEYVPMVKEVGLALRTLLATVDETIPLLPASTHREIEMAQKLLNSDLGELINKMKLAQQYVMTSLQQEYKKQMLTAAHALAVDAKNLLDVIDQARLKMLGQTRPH
# [4] = system: Fibrinogen (Alexa647-labelled); test: fibrinogen binders on compound microarrays, profiling panel, artefact control for SMM control-protein annotation, biochemical, small-molecule microarray, 635/667 nm fluorescence (AID 1131); conditions: fibrinogen-A647 binding fluorescence, higher = more signal;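 note: z-score merges 667 nm fluorescence with per-spot signal-to-noise over triplicate slides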
# [5] = biological target: Follistatin (Homo sapiens) (UniProt P19883); test: follistatin binders on small-molecule microarrays, primary screen, biochemical, small-molecule microarray, 635/667 nm fluorescence (AID 1132); conditions: FST binding, 635 nm fluorescence, higher = more signal
# Sequence of Follistatin (Homo sapiens) (P19883 whole entry, looked up): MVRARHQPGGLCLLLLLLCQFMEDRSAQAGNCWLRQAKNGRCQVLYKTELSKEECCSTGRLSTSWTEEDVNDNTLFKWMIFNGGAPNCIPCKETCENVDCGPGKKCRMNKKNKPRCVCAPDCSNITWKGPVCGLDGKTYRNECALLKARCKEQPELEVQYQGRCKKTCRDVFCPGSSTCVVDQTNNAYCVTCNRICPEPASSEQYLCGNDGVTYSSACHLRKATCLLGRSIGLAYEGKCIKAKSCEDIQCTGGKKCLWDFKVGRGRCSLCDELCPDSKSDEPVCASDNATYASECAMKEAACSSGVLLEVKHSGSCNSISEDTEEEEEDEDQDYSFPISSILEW
# [6] = biological target: Fibroblast growth factor 2 (Homo sapiens) (UniProt P09038); test: FGF2 binders on small-molecule microarrays, primary screen, biochemical, small-molecule microarray, 635/667 nm fluorescence (AID 1133); conditions: small-molecule microarray binding, FGF2, fluorescence 635/667; higher = more signal
# Sequence of Fibroblast growth factor 2 (Homo sapiens) (P09038 whole entry, looked up): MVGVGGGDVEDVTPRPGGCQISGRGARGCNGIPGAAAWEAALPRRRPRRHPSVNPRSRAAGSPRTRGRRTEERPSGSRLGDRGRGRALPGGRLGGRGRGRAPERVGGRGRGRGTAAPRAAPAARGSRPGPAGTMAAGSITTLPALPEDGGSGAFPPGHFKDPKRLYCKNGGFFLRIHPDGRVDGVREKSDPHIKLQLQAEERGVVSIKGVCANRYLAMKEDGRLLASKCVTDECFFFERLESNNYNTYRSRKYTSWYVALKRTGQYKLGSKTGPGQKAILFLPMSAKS
# [7] = mitochondrial membrane potential change in A549 cells, profiling panel, cell-based, JC-1 fluorescence, basal, 24 h, 100 nL (AID 1138); conditions: higher = more signal;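 note: A549 lung adenocarcinoma cells under basal conditions with no added stimulus; test concentration not given here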
# Lefty1 = Lefty1 binders on small-molecule microarrays, primary screen, biochemical, small-molecule microarray, 635/667 nm fluorescence (AID 1139); conditions: small-molecule microarray binding, fluorescence 635/667; higher = more signal
# [8] = system: wheat germ agglutinin (Triticum aestivum), Alexa647-labelled; test: wheat germ agglutinin binders on compound microarrays, profiling panel, artefact control for SMM control-protein annotation, biochemical, small-molecule microarray, 635/667 nm fluorescence (AID 1140); conditions: WGA-A647 binding, 635 nm fluorescence, higher = more signal;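 note: score merges 667 nm feature emission with signal to noise over triplicate slides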
# [9] = biological target: Luciferin 4-monooxygenase (Photinus pyralis) (UniProt P08659); test: firefly luciferase enzyme inhibitors, primary screen, biochemical, luminescence, purified enzyme, 2006 set (AID 1141); conditions: SteadyGlo luminescence, 30 min, higher = more signal, called active from +8 up or from −8 down;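 note: cell-free assay with purified firefly luciferase at 100 ng per well in PBS; test concentration not given here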
# Sequence of Luciferin 4-monooxygenase (Photinus pyralis) (P08659 whole entry, looked up): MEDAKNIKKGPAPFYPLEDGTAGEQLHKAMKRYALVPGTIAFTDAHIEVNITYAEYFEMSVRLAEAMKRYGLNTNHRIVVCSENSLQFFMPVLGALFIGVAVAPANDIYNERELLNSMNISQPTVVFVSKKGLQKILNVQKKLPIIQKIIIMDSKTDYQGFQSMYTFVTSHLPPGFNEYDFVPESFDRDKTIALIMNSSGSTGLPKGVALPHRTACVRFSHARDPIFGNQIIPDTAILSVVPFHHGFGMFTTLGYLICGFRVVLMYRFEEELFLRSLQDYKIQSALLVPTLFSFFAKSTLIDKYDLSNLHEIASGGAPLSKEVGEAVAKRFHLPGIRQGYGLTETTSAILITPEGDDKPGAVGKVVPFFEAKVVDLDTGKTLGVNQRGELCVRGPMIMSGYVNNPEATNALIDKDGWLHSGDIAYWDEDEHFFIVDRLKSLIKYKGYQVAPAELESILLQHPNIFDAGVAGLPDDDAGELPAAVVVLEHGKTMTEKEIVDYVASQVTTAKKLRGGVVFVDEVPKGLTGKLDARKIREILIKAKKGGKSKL
SMILES,composite z-score [1],composite z-score [2],composite z-score [3],composite z-score [4],composite z-score [5],composite z-score [6],z-score [7],composite z-score (Lefty1),composite z-score [8],z-score [9]
C=C(COC)/C(=C/C[C@@H](OC(C)=O)c1ccc(OCCO)cc1)c1cc(C(=O)OC)ccc1OC,0.531,1.21,0.481,-0.367,1.25,1.5,0.371,1.19,0.195,-0.371 (inactive)
C=CCC(OC(C)=O)[C@@H]1[C@@H](N(Cc2ccc(-c3cccc(C(F)(F)F)c3)o2)C(=O)c2ccc(-c3ccccc3)cc2)c2cc(OCCCO)ccc2N1C(=O)c1ccc(-c2ccccc2)cc1 (stereo not given in full),-0.674,-0.714,-0.045,-0.557,0.47,-0.0003,0.872,0.164,-0.0266,-0.277 (inactive)
COCCOC(=O)N1C(=O)[C@@]2(c3cc(C#CC4=CCCCC4)ccc31)[C@H](C(=O)N1CCc3cc(OC)c(OC)cc3C1)[C@H]1C(=O)O[C@H](c3ccccc3)[C@H](c3ccccc3)N1[C@@H]2c1ccc(OCCO)cc1,1.2,1.14,0.756,0.868,1.15,1.16,-1.21,1.1,0.118,-1.09 (inactive)
O=C1OCCC/C=C\[C@H]2OC34C=CCN(Cc5ccccc5)C(=O)[C@H]3N(CCCCCCO)C(=O)[C@@H]4C12 (stereo not given in full),0.727,-0.39,0.0123,-1.98,-1.61,-0.929,1.59,-1.55,-0.513,-1.76 (inactive)
COC(=O)[C@@]1(Cc2ccc(OC)cc2)[C@H]2c3cc(C(=O)N4CCCC4)n(Cc4ccccc4)c3C[C@H]2CN1C(=O)c1ccccc1,3,1.25,1.32,1,0.506,-0.368,0.581,-0.292,1.1,2.01 (inactive)
C=CC[C@]12N=C(c3ccc(OCCCO)cc3)O[C@H]1c1ccccc1N(Cc1ccccc1)C2=O,1.74,0.998,0.804,-0.0608,1.29,1.34,-1.21,-0.0331,0.442,-4.07 (inactive)
O=C1c2ccccc2[C@@]2(Cc3ccccc3N(CC(F)(F)F)C2=O)[C@H](c2ccc(CO)cc2)N1Cc1ccccc1Cl,0.181,-0.265,-0.121,-0.134,1.12,0.652,-0.000595,0.667,-0.518,-0.496 (inactive)
O=C1O[C@@H](c2ccccc2)[C@@H](c2ccccc2)N2[C@@H](c3ccc(OCCO)cc3)[C@]3(C(=O)Nc4ccccc43)[C@@H](C(=O)NC[C@H](O)c3ccccc3)[C@H]12,0.87,0.894,-0.177,0.371,1.34,0.968,-0.575,0.0849,0.638,-1.46 (inactive)
CC(=O)n1cc(C(O)C2C=CC3C(=O)N(C)C(=O)C3N2Nc2ccccc2)c2ccccc21 (stereo not given),1.88,1.11,0.214,0.898,1.12,0.607,-0.0732,0.859,0.809,0.376 (inactive)
COc1ccc([Si](C)(C)[C@@H]2[C@@H](CC(=O)N3Cc4ccccc4C[C@H]3CO)O[C@]3(C(=O)N(C)c4c(Br)cc(C)cc43)[C@H]2C)cc1,0.333,1.13,0.341,0.76,1.35,1.65,0.595,1.56,1.03,-0.178 (inactive)
O=C1O[C@@H](c2ccccc2)[C@@H](c2ccccc2)N2[C@@H](c3ccccc3OCCO)[C@]3(C(=O)Nc4ccc(C#CC5=CCCCC5)cc43)[C@@H](C(=O)Nc3nc4ccccc4s3)[C@H]12,0.353,1.17,0.0358,0.843,1.12,0.885,-2.22,0.781,0.622,-0.959 (inactive)
CN(C)CCCNC(=O)[C@@]1(c2ccc([N+](=O)[O-])cc2)CC(=O)N(C2CCCCC2)[C@@H]1c1ccc(CO)cc1I,1.48,1.23,0.634,0.62,0.336,0.225,-2.36,0.0773,0.701,-0.907 (inactive)
CC(=O)NCCCC[C@@H]1NC(=O)[C@@H]2C[C@H](C(=O)NCCCCN(C)C)[C@H](c3cccc(OCCO)c3)N2C1=O,0.605,-0.158,-0.208,-0.908,1.21,1.08,-0.446,0.471,-0.159,0.603 (inactive)
CCOC(=O)[C@H]1C/C=C/C[C@H](C(=O)OCC)C(=O)O[C@H]2[C@@H](OC)O[C@H](CO)[C@@H](OC(=O)Nc3ccc(C#N)cc3)[C@@H]2OC1=O,0.514,0.45,0.499,-0.274,0.336,0.121,-1.92,0.519,0.852,0.215 (inactive)
COCCOC(=O)N1C(=O)[C@@]2(c3cc(C#CC4=CCCCC4)ccc31)[C@H](C(N)=O)[C@H]1C(=O)O[C@H](c3ccccc3)[C@H](c3ccccc3)N1[C@@H]2c1ccc(OCCO)cc1,2.26,1.21,0.797,0.938,0.371,0.925,-1.65,0.517,0.773,-1.8 (inactive)
O=C1C2C=CC(C(O)C3CCCCC3)N(Nc3ccc([N+](=O)[O-])cc3)C2C(=O)N1c1ccccc1 (stereo not given),3.32,1.21,0.539,0.959,-0.647,-1.58,-1.72,-0.153,0.823,0.618 (inactive)
C=CC[C@]1(C(=O)NCCCOC)N=C(c2ccc(OCCCO)cc2)O[C@H]1c1ccccc1N=[N+]=[N-],2.54,1.22,0.143,0.967,1.26,1.28,0.688,-0.397,0.542,-8.19 (active)
[N-]=[N+]=NCc1ccccc1[C@@H]1OC(c2ccc(OCCCO)cc2)=N[C@]1(CCS(=O)(=O)c1ccccc1)C(=O)NCCN1CCOCC1,1.68,1.29,0.261,1.03,1.43,0.913,0.721,0.684,1.31,-2.52 (inactive)
O=C(C1N=C(c2ccc(OCCCO)cc2)N(c2ccccc2)O1)N1CCOCC1 (stereo not given),0.548,1.2,0.497,0.966,1.22,0.667,0.211,0.842,0.388,-12 (active)
CCOC(=O)C[C@H]1[C@H](OC(=O)c2cc3ccccc3oc2=O)[C@@H](NC(=O)Cc2ccc(OC)cc2)c2cc(OCCCO)ccc2N1C(=O)c1ccccc1,-0.0228,0.376,-0.0962,0.367,0.371,0.382,-1.01,0.248,0.318,0.589 (inactive)
Cc1ccc(C(C)CC(O)C2C=CC3C(=O)N(c4ccccc4)C(=O)C3N2Nc2ccc([N+](=O)[O-])cc2)o1 (stereo not given),0.484,1.23,0.772,0.904,1.06,0.232,-0.828,-0.0023,0.646,1.45 (inactive)
[N-]=[N+]=Nc1ccccc1[C@H]1OC(c2ccc(OCCCO)cc2)=N[C@@]1(Cc1ccccc1)C(=O)O,0.864,1.25,0.345,1.04,1.17,0.284,0.384,0.708,0.611,-9.33 (active)
